Results taken from PubChem BioAssay (NCATS).
“And” between values parts separate entries of the source, which are not always exact repeats. Equal entries are not always repeated. Results filed as inconclusive are left out. Where a call stands in place of a potency, no number is given. Values without a mark were called inactive. The source made the active and inactive calls. Calls come from the whole dose curve; as a rule, active = well fitted curve in the direction sought with a large enough effect; inconclusive = small, poorly fitted or top-dose-only effect, or another doubt; inactive = no such curve, though single readings can be large; an effect the other way counts as inactive or inconclusive. Numbered stars: 1 amine (or outer) side, 2 acyl side, 3 side chain; on linkers, the order of the positions; unused ones are H or OH. Bridge positions count the residues as written; N and C are the ends. Square brackets hold non-standard residues; d marks the D form. Peptide text beside a SMILES is read from it. * marks the point of attachment. ξ: configuration not given here. ξhTyr(3S-OH,4S-OH,3'-OSO3H) = NC(C(=O)O)[C@H](O)[C@@H](O)c1ccc(O)c(OS(=O)(=O)O)c1; Orn(4R-OH,5R-OH) = O=C([C@H](C[C@@H](O)[C@@H](O)N[*:3])N[*:1])[*:2]; X6 = CCCCCOc1ccc(-c2cc(-c3ccc(C(=O)*)cc3)no2)cc1; X7 = C[C@H]1CN([*:1])C(C(=O)[*:2])[C@H]1O; ξGln(3R-OH) = NC(=O)C[C@@H](O)C(N)C(=O)O; ξPro(4R-OH) = O=C(O)C1C[C@@H](O)CN1; ξThr(3R) = C[C@@H](O)C(N)C(=O)O

Key:
[1] = molecular target: Cellular tumor antigen p53 (Homo sapiens) (UniProt P04637); assay: Primary qHTS for small molecule compounds that upregulate eGFP-tagged delta133p53alpha (in N-terminal) cells. (AID 2060322); conditions: NCI-H358 eGFP-delta133p53alpha fluorescence, 24 h; activation: active compounds read high; note: nearly all actives have a fitted effect of over 75% in size; note: potency is the fitted concentration of half-maximal effect;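 for activation: cells pre-induced with doxycycline then dosed without doxycycline; series mostly up to about 56 µM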
Chain of Cellular tumor antigen p53 (Homo sapiens) (P04637 whole entry, looked up): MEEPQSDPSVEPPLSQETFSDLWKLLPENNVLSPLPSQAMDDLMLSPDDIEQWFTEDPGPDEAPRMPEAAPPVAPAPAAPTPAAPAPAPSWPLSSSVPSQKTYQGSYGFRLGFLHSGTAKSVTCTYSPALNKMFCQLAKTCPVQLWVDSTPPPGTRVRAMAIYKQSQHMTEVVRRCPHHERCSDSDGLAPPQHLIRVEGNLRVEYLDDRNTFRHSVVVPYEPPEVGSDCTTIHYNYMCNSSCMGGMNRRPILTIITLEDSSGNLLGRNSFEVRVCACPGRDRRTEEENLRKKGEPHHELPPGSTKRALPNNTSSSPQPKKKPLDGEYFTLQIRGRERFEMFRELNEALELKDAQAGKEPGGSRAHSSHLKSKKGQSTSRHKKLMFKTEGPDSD
Method in brief: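 NCI-H358 cells pre-induced 24 h with 10 ng/ml doxycycline for eGFP-delta133p53alpha, plated dox-free and exposed 24 h at 37C to titrated compounds. Fixed, Hoechst-stained; gated GFP peak intensity by laser scanning cytometry, normalized to DMSO (0%) and 57.5 uM 5-azacytidine (100%).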

[2] = molecular target: Aldehyde dehydrogenase, mitochondrial (Homo sapiens) (UniProt P05091); assay: qHTS for Inhibitors of the Aldehyde Dehydrogenase Family (ALDH2) Primary screen (AID 2061308); note: nearly all actives have a fitted effect of over 55% in size
[3] = molecular target: Retinaldehyde dehydrogenase 3 (Homo sapiens) (UniProt P47895); assay: qHTS for Inhibitors of the Aldehyde Dehydrogenase Family (ALDH1A3) Validation screen (AID 2061312); note: nearly all actives have a fitted effect of over 45% in size
[4] = molecular target: Retinaldehyde dehydrogenase 3 (Homo sapiens) (UniProt P47895); assay: qHTS for Inhibitors of the Aldehyde Dehydrogenase Family (ALDH1A3) Primary screen (AID 2061315)

| Structure (SMILES) | activation [1] | Potency [2] | Potency [3] | Potency [4] | Potency [1] |
| --- | --- | --- | --- | --- | --- |
| Cc1c(C2=CCN(C(=O)N(C)C(C)C)CC2)nnn1-c1cccnc1F | -9.55% | inactive | inactive | inactive | – |
| O=c1cc(N2CCOCC2)nc2c3ccccc3ccn12 | 6.21% | inactive | inactive | inactive | – |
| CCn1c2ccccc2c2cc(CNC)ccc21 | 12.4% | inactive | inactive | inactive | – |
| COc1cccc(OC)c1-c1nc(C(=O)N[C@@H](CC(C)C)C(=O)O)cn1-c1ccnc2cc(Cl)ccc12 | -8.59% | inactive | inactive | inactive | – |
| O=C(Nc1cccc(C(F)(F)F)c1)Nc1ccc(Br)cc1-c1nn[nH]n1 | -5.73% | inactive | inactive | inactive | – |
| CCOCCn1nc(CC)c2nc(N3CCC(C(=O)O)CC3)nc(Nc3cc(C)ccn3)c21 | 0% | inactive | inactive | inactive | – |
| CC(C)(F)CC(NC(c1ccc(-c2ccc(S(C)(=O)=O)cc2)cc1)C(F)(F)F)C(=O)NC1(C#N)CC1 (stereo not given) | -1.43% | inactive | inactive | inactive | – |
| O=C(O)CC1CCC(c2ccc(-c3ccc4nc(C(=O)NCc5ccc(OC(F)(F)F)cc5)cn4c3)cc2)CC1 (stereo not given) | 9.07% | inactive | inactive | inactive | – |
| Fc1ccc2c(CCNCc3cccc(OCC(F)(F)C(F)F)c3)c[nH]c2c1 | 3.34% | inactive | inactive | inactive | – |
| CCCCOc1ccc(-c2cncc(C(=O)NCc3cccnc3N3CCOCC3)c2)cc1Cl | 7.64% | inactive | inactive | inactive | – |
| Cc1oc2ccccc2c1CNC(=O)NCc1cccs1 | -8.59% | inactive | inactive | inactive | – |
| CC(=O)NCC(=O)N1C2CCC1c1cc(Nc3ncc(C(F)(F)F)c(NC4CCC4)n3)ccc12 (stereo not given) | – | inactive | inactive | inactive | 3.79 µM (active) |
| CCCCCOc1ccc(-c2cc(-c3ccc(C(=O)N[C@H]4C[C@@H](O)[C@@H](O)NC(=O)C5[C@@H](O)[C@@H](C)CN5C(=O)C([C@H](O)CC(N)=O)NC(=O)C([C@H](O)[C@@H](O)c5ccc(O)c(OS(=O)(=O)O)c5)NC(=O)C5C[C@@H](O)CN5C(=O)C([C@@H](C)O)NC4=O)cc3)no2)cc1 (stereo partly drawn) (X6-[Orn(4R-OH,5R-OH)][ξThr(3R)][ξPro(4R-OH)][ξhTyr(3S-OH,4S-OH,3'-OSO3H)][ξGln(3R-OH)][X7]; lactam 1-C) | -0.955% | inactive | inactive | inactive | – |
| CCN=C1N[C@@H]2[C@@H](O)[C@H](O)[C@@H](CO)O[C@@H]2S1 | 1.43% | inactive | inactive | inactive | – |
| Cc1cc(-n2c(=O)[nH]c(=O)n(C)c2=O)ccc1Oc1ccc(SC(F)(F)F)cc1 | -10.5% | inactive | inactive | inactive | – |
| CC(C)c1c(NC(=O)Nc2ccc(Cl)cc2)c(=O)n(-c2ccccc2)n1C | 9.07% | inactive | inactive | inactive | – |
| CCN[C@@H]1C[C@H](N)[C@@H](O[C@H]2OC(CN)=CC[C@H]2N)[C@H](O)[C@H]1O[C@H]1OC[C@](C)(O)[C@H](NC)[C@H]1O | 10.5% and 9.67% | inactive | inactive | inactive | – |
| CCOc1c2c(c(OCC)c3ccccc13)C(=O)N(c1ccc(CC(=O)NS(=O)(=O)c3ccccc3)cc1)C2 | -25.3% | inactive | inactive | inactive | – |
| COC(=O)C(CC1CCCC1)c1ccc(S(C)(=O)=O)cc1 (stereo not given) | 0.955% | inactive | inactive | inactive | – |
| CNc1ccc([N+](=O)[O-])c(Nc2ccc3[nH]ncc3c2)n1 | – | inactive | inactive | inactive | 10.7 µM (active) |
| COc1ccncc1C(=O)NC(=O)Nc1ccc(-c2ccccc2)c(C(F)(F)F)c1 | -0.477% | inactive | inactive | inactive | – |
| Cc1cc(C)c(-n2cc(C)c3c(Cl)nc(C)nc32)c(C)c1 | -3.82% | inactive | inactive | inactive | – |
| CC1CC(OC(=O)C(O)c2ccccc2)CC(C)(C)C1 (stereo not given) | 1.43% | inactive | inactive | inactive | – |
| C[C@@H](O[C@H]1OCCN(Cc2nn(P(=O)(O)O)c(=O)[nH]2)[C@H]1c1ccc(F)cc1)c1cc(C(F)(F)F)cc(C(F)(F)F)c1 | 10% | inactive | inactive | inactive | – |
| OCC(O)CN1CCN(c2ccccc2)CC1 (stereo not given) | -0.837% and 0.955% | inactive | inactive | inactive | – |
| COc1cc2c(Nc3cc(F)c(Cl)c(Cl)c3)ncnc2cc1OCC1CCCN(C)CCC1 | – | inactive | inactive | inactive | 23.9 µM (active) |
| Cc1cc(C)c(S(=O)(=O)n2cc(C)cc2C)c(C)c1 | 5.73% | inactive | inactive | inactive | – |
| CC(c1ncncc1F)C(O)(Cn1cncn1)c1ccc(F)cc1F (stereo not given) | 0.477% | inactive | inactive | inactive | – |

| Structure (SMILES) | activation [1] | Potency [2] | Potency [3] | Potency [4] | Potency [1] |
| --- | --- | --- | --- | --- | --- |
| CCCNCCOc1ccc(NC(=O)c2c[nH]c3c2C(=O)CCC3)cc1F | -0.955% | inactive | inactive | inactive | – |
| O=C(O)c1ccccc1NC(=O)N1CCC(c2ccccc2C(F)(F)F)CC1 | -3.34% | inactive | inactive | inactive | – |
| CN1CCN(C2=Nc3ccccc3Nc3ccc(Cl)cc32)CC1 | 8.59% | inactive | inactive | inactive | – |
| CN(CCc1ccc(Nc2ncc(-c3cccnc3)s2)cc1)Cc1ccccc1 | -8.59% | inactive | inactive | inactive | – |
| FC(F)(F)Oc1ccc(-c2ccc3nnc(C(F)(F)F)n3c2)cc1 | -3.34% | inactive | inactive | inactive | – |
| COc1ccc([C@H](Cc2ccncc2)c2ccccc2)cc1OC1CCCC1 | -2.86% | inactive | inactive | inactive | – |
| O=C(c1ccc(F)cc1)C1CCN(CCn2c(=O)nc3n(c2=O)CCCC3)CC1 | -6.21% | inactive | inactive | inactive | – |
| Cc1cc(OCCCS(C)(=O)=O)cc(C)c1-c1cccc(COc2ccc3c(c2)OCC3CC(=O)O)c1 (stereo not given) | 6.68% | inactive | inactive | inactive | – |
| CCC(=O)N1CCOc2c(cc(-c3ccc(OC)c(OC)c3)cc2OC[C@H]2CCCN(C)C2)C1 | -0.477% | inactive | inactive | inactive | – |
| CCOC(=O)C(CCc1ccccc1)NC1CCCN2CCCC(C(=O)O)N2C1=O (stereo not given) | -9.55% | inactive | inactive | inactive | – |
| Cn1cc(S(=O)(=O)c2ccc(Cl)cc2)c2cccc(N3CCNCC3)c21 | 3.34% | inactive | inactive | inactive | – |
| COc1cc2nc(N3CCN(C(=O)COc4c(OC)cccc4C(C)C)CC3)nc(N)c2cc1OC | -11% | inactive | inactive | inactive | – |
| O=C(Nc1ccccc1)Nc1ccc(-c2ccc(C(=O)C3CCCC3C(=O)O)cc2)cc1 (stereo not given) | -6.21% | inactive | inactive | inactive | – |
| Cc1cc(C(=O)N2CCCCc3ccccc32)ccc1CNC(=O)N1CCC[C@H]1C(=O)N(C)C | 4.3% | inactive | inactive | inactive | – |
| C=CC(C)(O)CC[C@@H]1[C@@]2(C)CCCC(C)(C)C2CC[C@@]1(C)O (stereo not given in full) | 1.91% | inactive | inactive | inactive | – |
| C[C@@H]([C@@H](O)c1ccc(O)cc1)N1CCC(O)(c2ccccc2)CC1 | 5.25% | inactive | inactive | inactive | – |
| CC[C@H]1OC(=O)[C@H](C)[C@@H](O[C@H]2C[C@@](C)(OC)[C@@H](O)[C@H](C)O2)[C@H](C)[C@@H](O[C@@H]2O[C@H](C)C[C@H](N(C)C)[C@H]2O)[C@@](C)(O)C[C@@H](C)[C@@H]2N[C@@H](COCCOC)OC([C@H]2C)[C@]1(C)O | 7.16% | inactive | inactive | inactive | – |
| Cc1c(NC(=O)N2CCOCC2)ccc2c1c1ccccc1n2C(C)C | -19.1% | inactive | inactive | inactive | – |
| COc1ccc([C@@H]2N[C@H](C(=O)O)Cc3c2[nH]c2ccccc32)cc1CN1CCN(c2ccccc2F)CC1 | 26.7% | inactive | inactive | inactive | – |
| NC(=O)c1ccc(F)c2c1C[C@@H](N(C1CCC1)C1CCC1)CO2 | -11.5% | inactive | inactive | inactive | – |
| C[C@@H](NC(=O)c1cc(C(=O)N[C@@H](Cc2ccccc2)[C@H](O)CNC2CC2)cc(N(C)S(C)(=O)=O)c1)c1ccccc1 | -12.4% | inactive | inactive | inactive | – |
| O=C(Nc1ccc2[nH]c(=O)oc2c1)C(=O)N1CCC(Cc2ccc(F)cc2)CC1 | 2.39% | inactive | inactive | inactive | – |
| CC(C)CCNC(=O)c1ccc2c(c1)nc(Nc1n[nH]c3ccc(-c4ccccc4OC(F)(F)F)cc13)n2C1CCC(O)CC1 (stereo not given) | 6.21% | inactive | inactive | inactive | – |
| FC(F)(F)c1nnc2c(Sc3ccccc3)nc3ccc(Cl)cc3n12 | 29.1% | inactive | inactive | inactive | – |
| CC1(C)CC(NC(=O)C(=O)Nc2ccc(Cl)cc2)CC(C)(C)N1 | 8.11% | inactive | inactive | inactive | – |
| CCc1cc2c(=O)c(-c3nc4ccccc4s3)coc2c(CN2CCCCC2)c1O | 0.955% | inactive | inactive | inactive | – |
| CC(C)[C@@H](C)/C=C/[C@@H](C)[C@H]1CC[C@H]2C3=CC=C4C[C@@H](O)CC[C@]4(C)[C@H]3CC[C@]12C | 14.3% | inactive | inactive | inactive | – |
